Laboratory results: PubChem BioAssay (NCI)
The panel holds about 83,000 compounds, 20% with a hit somewhere; the sample as a whole holds those more often.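 Plates (96-well) were seeded with cells, treated with compound at one concentration, and incubated for 48 hours before percent growth was determined.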 Values without a mark were called inactive. Activity calls are given as the source filed them. Rule for the calls: active = growth percent below 10; inactive = the rest.

Assays:
Test in all cases: NCI-60 one-dose screen, 48 h (100 = growth as untreated, 0 = no growth, -100 = all killed)
Settings in all cases: 10 µM unless noted
DU-145 prostate = tested on: DU-145 prostate
K-562 leukemia = tested on: K-562 leukemia
MALME-3M melanoma = tested on: MALME-3M melanoma
MDA-MB-231 breast = tested on: MDA-MB-231 breast
RXF 393 renal = tested on: RXF 393 renal
SF-268 CNS = tested on: SF-268 CNS
SF-295 CNS = tested on: SF-295 CNS
SF-539 CNS = tested on: SF-539 CNS
UACC-257 melanoma = tested on: UACC-257 melanoma
M14 melanoma = tested on: M14 melanoma
HCT-15 colon = tested on: HCT-15 colon
HT29 colon = tested on: HT29 colon
SNB-75 CNS = tested on: SNB-75 CNS
SNB-19 CNS = tested on: SNB-19 CNS
U251 CNS = tested on: U251 CNS
PC-3 prostate = tested on: PC-3 prostate
SK-MEL-5 melanoma = tested on: SK-MEL-5 melanoma
UACC-62 melanoma = tested on: UACC-62 melanoma
LOX IMVI melanoma = tested on: LOX IMVI melanoma
SK-MEL-28 melanoma = tested on: SK-MEL-28 melanoma

Structure (SMILES) | growth (DU-145 prostate) | growth (K-562 leukemia) | growth (MALME-3M melanoma) | growth (MDA-MB-231 breast) | growth (RXF 393 renal) | growth (SF-268 CNS) | growth (SF-295 CNS) | growth (SF-539 CNS) | growth (UACC-257 melanoma) | growth (M14 melanoma) | growth (HCT-15 colon) | growth (HT29 colon) | growth (SNB-75 CNS) | growth (SNB-19 CNS) | growth (U251 CNS) | growth (PC-3 prostate) | growth (SK-MEL-5 melanoma) | growth (UACC-62 melanoma) | growth (LOX IMVI melanoma) | growth (SK-MEL-28 melanoma)
CCOC(=O)Cc1cnc(N/N=C(\C)c2cc3ccccc3o2)s1 | 113% | 98.5% | 91.8% | 91.4% | 107% | 98.8% | 104% | 107% | 98.2% | 98.2% | 105% | 85.5% | 105% | 95% | 91.3% | 78% | 99.3% | 86.3% | 86% | 110%
Oc1c(I)cc(I)cc1CNCCN(Cc1ccccn1)Cc1ccccn1 | -74.1% (active) | 0.636% (active) | -62.1% (active) | -36.1% (active) | -85.5% (active) | 1.18% (active) | -84.6% (active) | -56.6% (active) | -58.7% (active) | -32.5% (active) | -30.4% (active) | -37% (active) | -57.2% (active) | 16.7% | -29.1% (active) | -41% (active) | -97% (active) | -14.3% (active) | -64.2% (active) | -14% (active)
O=C1/C(=C/c2cn(-c3ccccc3)nc2-c2ccccc2)SC(=S)N1C1CCCCC1 | 106% | 101% | 92.3% | 89.8% | 106% | 102% | 104% | 99.4% | 102% | 99.1% | 109% | 111% | 99.2% | 96.9% | 107% | 96.3% | 100% | 92.6% | 91% | 101%
CCC1=C[C@@H]2C[C@]3(C(=O)OC)c4[nH]c5ccccc5c4CC[N@+](CC(=O)Nc4cc5c(cc4OC)N(C)[C@H]4[C@@](O)(C(=O)OC)[C@H](OC(C)=O)[C@]6(CC)C=CCN7CC[C@]54[C@@H]76)(C2)[C@H]13 | 117% | 106% | 102% | 98.2% | 114% | 105% | 107% | 106% | 101% | 97.7% | 108% | 109% | 98.8% | 110% | 97.3% | 93.2% | 101% | 97.7% | 99.1% | 109%
CSc1nc2ccccc2cc1/C=C1/C=C(c2ccccc2)NC1=O | 93.2% | 35.7% | 86.9% | 86.6% | 84.6% | 87.2% | 67% | 96.4% | 86.8% | 66.8% | 41.3% | 38.9% | 79.3% | 80.1% | 78.8% | 70.4% | 82.3% | 64% | 74.4% | 92.6%
Cc1cc(N2CCN(CC(=O)Nc3ccc4c(ccn4C)c3)CC2)nc(N2CCCCCC2)n1 | 94.2% | 65.6% | 93.6% | 101% | 86.2% | 102% | 98.9% | 110% | 91.9% | 98.7% | 79% | 56.9% | 90.1% | 89.1% | 85.9% | 82.8% | 92.1% | 84.3% | 92.8% | 96.9%
O=C(O)c1cn(C2CC2)c2cc(N3CCN(Cc4ccc5ccccc5c4O)CC3)c(F)cc2c1=O | 11.2% | 62% | 13.9% | 48.4% | -23.2% (active) | 57.1% | 44.2% | -4.68% (active) | 38.5% | 48% | 9.69% (active) | -32.4% (active) | -14.4% (active) | 78.3% | 45.8% | 39.3% | 61.6% | 38.8% | 40.1% | 38.6%
O=C(/C=C(/C=C/c1ccc2[nH]ccc2c1)OB(F)F)/C=C/c1ccc2[nH]ccc2c1 | 3.56% (active) | -21.9% (active) | 31.1% | 12.2% | -57.6% (active) | 16.7% | -25.4% (active) | -7.54% (active) | 43.3% | -27.5% (active) | -52.9% (active) | -55.7% (active) | 23.1% | 12.9% | -84.1% (active) | -6.64% (active) | 12.2% | -21.5% (active) | -64.3% (active) | 22%
COC1/C=C/OC2(C)Oc3c(C)c(O)c4c(O)c(c(/C=N/Nc5ccc([N+](=O)[O-])cc5[N+](=O)[O-])c(O)c4c3C2=O)NC(=O)C(C)=C/C=C/C(C)C(O)C(C)C(O)C(C)C(OC(C)=O)C1C (stereo not given) | 39.4% | 4.82% (active) | 29.2% | -7.83% (active) | -74.3% (active) | 13.8% | 81.1% | -2.39% (active) | 34.6% | 11.4% | 41.6% | -37.2% (active) | 67% | 38.6% | -31.9% (active) | 34.2% | 29.7% | -41.3% (active) | -56.9% (active) | 37.3%
COc1ccc(/C=C(\C#N)n2nnc3cc(F)c(F)cc32)cc1 | 47.6% | 8.72% (active) | 45.6% | 64.9% | 85.8% | 68.6% | 72.3% | 44.5% | 81.9% | 6.43% (active) | 29.9% | 6.99% (active) | 70.9% | 59.1% | 72.4% | 41.2% | 52.2% | 29.6% | 47.1% | 58.1%
CC(C)=CC(=O)OCC(=O)O[C@@H]1C[C@]2(C(C)C)O[C@@]1(C)[C@@H]1CC[C@@H](C)[C@H]1[C@@H]2OC(=O)/C=C/c1ccccc1 | 96.8% | 60.7% | 99.8% | 90.9% | 1.65% (active) | 62.3% | 95.4% | 104% | 86.8% | 88.1% | 86.8% | 85.8% | 88.7% | 99.3% | 81.8% | 63.7% | 90.5% | 78.5% | 86.9% | 103%
COc1ccc(\C=N/N=C(N)/C(N)=N\N=C/c2ccc(OC)cc2)cc1 | 113% | 99.9% | 106% | 107% | 96.9% | 100% | 97.3% | 92.7% | 121% | 111% | 104% | 102% | 86.8% | 112% | 107% | 101% | 105% | 104% | 99.1% | 125%
O=C(CSc1nnc(-c2cnccn2)n1-c1ccccc1)c1ccc(Cl)cc1 | 105% | 91.1% | 105% | 99.8% | 114% | 104% | 99.3% | 103% | 96% | 102% | 97.5% | 94.7% | 110% | 101% | 93.7% | 87.8% | 99.7% | 84.9% | 108% | 103%
COc1cc(OCc2cccc(Br)c2C)cc(OC)c1C=O | 91.3% | 67% | 114% | 95.2% | 75.1% | 91.9% | 86.7% | 91.9% | 83% | 90.9% | 80.6% | 75% | 90.2% | 91.8% | 87% | 79.6% | 91.9% | 36.5% | 90.1% | 99.5%
